Assay results taken from PubChem BioAssay (EPA / NIEHS).
Inconclusive results are not listed. Where a structure was tested more than once in an assay, its records may differ in their call. The source made the active and inactive calls. Rule for the calls, unless noted: active = hit-call score of the fitted dose curve at least 0.9, where 1 is the maximum; inactive = score below 0.9.

Key:
[1] = read-out: Interleukin-8 (IL8), CXCL8 (gene 3576); assay: BSK_3C_IL8: BioMAP Diversity Plus: 3C Assay for Interleukin-8 (IL8) Biomarker Activity (AID 2283020); conditions: primary human endothelial cells (HUVEC); actives raise or lower the signal
How it was run: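 Primary human umbilical vein endothelial cells (3C system) were exposed to test chemical for 24 h, then IL-8 was quantified by ELISA. Responses were fitted bidirectionally against DMSO vehicle as baseline.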

[2] = read-out: Monokine induced gamma interferon (MIG), CXCL9 (gene 4283); assay: BSK_3C_MIG: BioMAP Diversity Plus: 3C Assay for Monokine induced gamma interferon (MIG) Biomarker Activity (AID 2283021); conditions: primary human endothelial cells (HUVEC); actives raise or lower the signal
How it was run: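 Primary human umbilical vein endothelial cells in the 3C system were exposed to chemical for 24 h, after which MIG was quantified by ELISA. Activity was fitted bidirectionally against DMSO as negative control and baseline.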

[3] = BSK_3C_SRB: Viability Assessment in the BioMAP Diversity Plus: 3C Assay (AID 2283023); conditions: primary human endothelial cells (HUVEC);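 note: fitted both ways against DMSO so a hit may be signal rise or drop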
How it was run: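 Human umbilical vein endothelial cells in the 3C system, treated 24 h. Total protein measured by 0.1% sulforhodamine B staining after 10% TCA fixation, read at 560 nm; bidirectional fit versus DMSO.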

[4] = read-out: Matrix Metallopeptidase 1 (MMP1), MMP1 (gene 4312); assay: BSK_BE3C_MMP1: BioMAP Diversity Plus: BE3C Assay for Matrix Metallopeptidase 1 (MMP1) Biomarker Activity (AID 2283024); conditions: primary human bronchial epithelial cells; actives raise or lower the signal
How it was run: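 Primary human bronchial epithelial cells were dosed with test chemicals, and MMP1 levels were measured by ELISA 24 h later. Data were fitted bidirectionally against DMSO as the negative control and activity baseline.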

[5] = BSK_3C_Vis: BioMAP Diversity Plus: 3C Assay for Morphology Visualization (AID 2283025); conditions: primary human endothelial cells (HUVEC);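 note: fitted both ways so gain or loss versus DMSO counts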
How it was run: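 Human umbilical vein endothelial cells in the 3C system were imaged by light microscopy 24 h after chemical dosing to record cell morphology. Activity was fitted bidirectionally against DMSO as negative control and baseline; the endpoint serves as a background control.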

[6] = read-out: Pselectin, SELP (gene 6403); assay: BSK_4H_Pselectin: BioMAP Diversity Plus: 4H Assay for Pselectin Biomarker Activity (AID 2283026); conditions: primary human endothelial cells (HUVEC); actives raise or lower the signal
How it was run: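 Primary human umbilical vein endothelial cells were exposed to test chemical for 24 h, then cell-surface P-selectin was quantified by ELISA. Activity was fitted bidirectionally against DMSO as negative control and baseline.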

[7] = BSK_4H_SRB: Viability Assessment in the BioMAP Diversity Plus: 4H Assay (AID 2283027); conditions: primary human endothelial cells (HUVEC);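 note: cells exposed to compound for 24 h before staining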
How it was run: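 Human umbilical vein endothelial cells were dosed with chemical and, after 24 h, fixed with 10% TCA, stained with 0.1% sulforhodamine B, and read at 560 nm to give total protein as a cytotoxicity measure. Bidirectional fitting relative to DMSO control.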

[8] = BSK_BE3C_SRB: Viability Assessment in the BioMAP Diversity Plus: BE3C Assay (AID 2283028); conditions: primary human bronchial epithelial cells
How it was run: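 Human bronchial epithelial primary cells in confluent culture, 24 h after chemical dosing; total protein by 0.1% SRB staining after 10% TCA fixation, read at 560 nm. Bidirectional fitting versus DMSO baseline.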

[9] = read-out: Thrombomodulin, THBD (gene 7056); assay: BSK_3C_Thrombomodulin: BioMAP Diversity Plus: 3C Assay for Thrombomodulin Biomarker Activity (AID 2283029); conditions: primary human endothelial cells (HUVEC); actives raise or lower the signal
How it was run: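 Primary human umbilical vein endothelial cells (3C system) were exposed to chemical for 24 h, then thrombomodulin levels were measured by ELISA. Activity was fitted bidirectionally against the DMSO negative control as baseline.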

[10] = read-out: Urokinase-type plasminogen activator receptor (uPAR), PLAUR (gene 5329); assay: BSK_4H_uPAR: BioMAP Diversity Plus: 4H Assay for Urokinase-type plasminogen activator receptor (uPAR) Biomarker Activity (AID 2283030); conditions: primary human endothelial cells (HUVEC); actives raise or lower the signal
How it was run: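 Human umbilical vein endothelial cells in the 4H system, 24 h after chemical dosing. Cell-surface uPAR measured by ELISA, fitted in both directions versus DMSO; cytotoxicity checked by SRB total protein in parallel cultures.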

[11] = read-out: Vascular endothelial growth factor receptor 2 (Homo sapiens) (UniProt P35968); assay: BSK_4H_VEGFRII: BioMAP Diversity Plus: 4H Assay for Vascular endothelial growth factor receptor 2 (VEGFR2) Biomarker Activity (AID 2283031); conditions: primary human endothelial cells (HUVEC); actives raise or lower the signal;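 for AC50: cell-surface VEGFR2 protein level quantified by ELISA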
How it was run: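 Primary human umbilical vein endothelial cells (4H system), 24 h exposure; cell-surface VEGFR2 measured by ELISA. Bidirectional fitting versus DMSO; cytotoxicity checked in parallel by SRB total-protein staining.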

[12] = read-out: Human Leukocyte Antigen - DR isotype (HLADR), HLA-DRA (gene 3122); assay: BSK_BE3C_HLADR: BioMAP Diversity Plus: BE3C Assay for Human Leukocyte Antigen - DR isotype (HLADR) Biomarker Activity (AID 2283032); conditions: primary human bronchial epithelial cells; actives raise or lower the signal
How it was run: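 Human primary bronchial epithelial cells in the BE3C system were exposed to chemicals for 24 h, after which HLA-DR levels were quantified by ELISA. Activity was fitted bidirectionally, gain or loss of signal, against DMSO as negative control and baseline.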

[13] = read-out: Vascular cell adhesion molecule 1 (VCAM1), VCAM1 (gene 7412); assay: BSK_4H_VCAM1: BioMAP Diversity Plus: 4H Assay for Vascular cell adhesion molecule 1 (VCAM1) Biomarker Activity (AID 2283033); conditions: primary human endothelial cells (HUVEC); actives raise or lower the signal;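 note: cell-surface VCAM-1 protein measured by ELISA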
How it was run: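 Primary human umbilical vein endothelial cells were exposed to chemicals for 24 h, after which VCAM-1 was quantified by ELISA. Responses were fitted bidirectionally against DMSO as negative control and activity baseline.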

[14] = read-out: Interferon-gamma inducible Protein 10 (IP10), CXCL10 (gene 3627); assay: BSK_BE3C_IP10: BioMAP Diversity Plus: BE3C Assay for Interferon-gamma inducible Protein 10 (IP10) Biomarker Activity (AID 2283034); conditions: primary human bronchial epithelial cells; actives raise or lower the signal
How it was run: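 Human primary bronchial epithelial cells were exposed to chemicals for 24 hours, after which IP-10 levels were measured by ELISA. Data were fitted bidirectionally against DMSO, which served as the negative control and activity baseline.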

[15] = read-out: Monokine induced gamma interferon (MIG), CXCL9 (gene 4283); assay: BSK_BE3C_MIG: BioMAP Diversity Plus: BE3C Assay for Monokine induced gamma interferon (MIG) Biomarker Activity (AID 2283035); conditions: primary human bronchial epithelial cells; actives raise or lower the signal;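 note: MIG protein measured by ELISA in BE3C cultures after 24 h of dosing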
How it was run: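 ELISA read-out of MIG in human lung bronchial epithelial primary cultures, 24 h post-dosing. Bidirectional curve fit vs DMSO baseline.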

[16] = read-out: Transforming growth factor beta 1 (TGFb1), TGFB1 (gene 7040); assay: BSK_BE3C_TGFb1: BioMAP Diversity Plus: BE3C Assay for Transforming growth factor beta 1 (TGFb1) Biomarker Activity (AID 2283036); conditions: primary human bronchial epithelial cells; actives raise or lower the signal
How it was run: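 Human primary bronchial epithelial cells (BE3C system) were dosed with chemical and TGF-b1 levels measured by ELISA at 24 h. Activity was fitted bidirectionally relative to DMSO negative control as baseline.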

[17] = read-out: Plasminogen activator inhibitor-1 (PAI1), SERPINE1 (gene 5054); assay: BSK_BE3C_PAI1: BioMAP Diversity Plus: BE3C Assay for Plasminogen activator inhibitor-1 (PAI1) Biomarker Activity (AID 2283037); conditions: primary human bronchial epithelial cells; actives raise or lower the signal
How it was run: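 Human primary bronchial epithelial cells were exposed to chemical for 24 h, then PAI-1 was quantified by ELISA. Activity was fitted bidirectionally relative to the DMSO negative control baseline.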

[18] = read-out: urokinase plasminogen activator (uPA), PLAU (gene 5328); assay: BSK_BE3C_uPA: BioMAP Diversity Plus: BE3C Assay for urokinase plasminogen activator (uPA) Biomarker Activity (AID 2283038); conditions: primary human bronchial epithelial cells; actives raise or lower the signal
How it was run: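 Primary human bronchial epithelial cells, uPA measured by ELISA 24 h after dosing. Bidirectional change relative to DMSO; cytotoxicity checked in parallel cultures by sulforhodamine B total-protein staining.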

[19] = read-out: Urokinase-type plasminogen activator receptor (uPAR), PLAUR (gene 5329); assay: BSK_BE3C_uPAR: BioMAP Diversity Plus: BE3C Assay for Urokinase-type plasminogen activator receptor (uPAR) Biomarker Activity (AID 2283039); conditions: primary human bronchial epithelial cells; actives raise or lower the signal;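 note: cells exposed to compound for one day before measurement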
How it was run: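 Primary human bronchial epithelial cells were dosed with chemical and harvested 24 h later; uPAR was quantified by ELISA. Activity was fitted bidirectionally against DMSO as negative control and baseline.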

[20] = target: human Vitamin D Receptor (VDR), VDR (gene 7421) (UniProt P11473); assay: ATG_VDR_TRANS: Attagene TRANS-FACTORIAL HepG2 Assay for human Vitamin D Receptor (VDR) (AID 2283022; active = hit-call score of the fitted dose curve at least 0.9, where 1 is the maximum)
How it was run: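 HepG2 cells were transiently transfected with GAL4-UAS reporter units and a chimeric VDR-Gal4 construct, then dosed for 24 hours. Reporter mRNA was quantified by RT-PCR, fluorescent labeling, HpaI digestion and capillary electrophoresis; gain of signal analysed vs DMSO.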

Measured: AC50

human Vitamin D Receptor (VDR), VDR (gene 7421), sequence (P11473 whole entry, looked up, the tested form may be a part): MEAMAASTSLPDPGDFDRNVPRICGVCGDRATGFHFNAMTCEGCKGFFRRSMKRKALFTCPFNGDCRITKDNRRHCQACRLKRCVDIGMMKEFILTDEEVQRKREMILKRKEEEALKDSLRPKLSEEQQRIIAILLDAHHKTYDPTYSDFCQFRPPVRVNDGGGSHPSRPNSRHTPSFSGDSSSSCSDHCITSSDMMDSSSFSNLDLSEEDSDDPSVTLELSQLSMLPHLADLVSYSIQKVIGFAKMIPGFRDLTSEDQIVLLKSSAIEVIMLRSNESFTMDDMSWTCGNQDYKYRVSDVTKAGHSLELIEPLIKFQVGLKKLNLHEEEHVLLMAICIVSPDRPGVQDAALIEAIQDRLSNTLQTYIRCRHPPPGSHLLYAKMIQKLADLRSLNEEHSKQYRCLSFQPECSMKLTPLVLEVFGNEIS

CC(C)CCCCCCOC(=O)CCCCC(=O)OCCCCCCC(C)C
not listed: [20]
inactive: all other assays above

NCC(F)(F)C(F)(F)C(F)(F)C(F)(F)C(F)(F)C(F)(F)C(F)(F)F
inactive: [1] | [2] | [20] | [3] | [4] | [6] | [7] | [8] | [9] | [10] | [11] | [12] | [13] | [14] | [15] | [17] | [18] | [19]
active: [11] 7.22 µM

c1ccc2c(c1)ccc1ccccc12
inactive: all assays above

O=C1OC2(c3ccccc31)c1cc(Br)c(O)c(Br)c1Oc1c2cc(Br)c(O)c1Br
inactive: [20]

CC(C)(C)c1cc(C(C)(C)C)c(O)c(C(C)(C)C)c1
active: [4] 10.5 µM | [6] 20 µM | [9] 6.29 µM | [18] 5.06 µM
not listed: [20]
inactive: all other assays above

N#C[C@@H]1CC(F)(F)CN1C(=O)CNC1CC2CCC(C1)N2c1ncccn1 (stereo partly specified)
active: [1] 7.55 µM | [3] 8.06 µM | [5] 5.57 µM
not listed: [20]
inactive: all other assays above

CCCCOCCO
not listed: [20]
inactive: all other assays above
